A number with no mark means an inactive call. The source made the active and inactive calls.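 The calls were made as follows, unless noted: active = thallium flux through the channel raised or lowered by more than 3 SD from vehicle-only wells, actives on both sides; inactive = the rest.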
What was measured:
[1] = antimalarial activity against Dd2 strain (AID 2302;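 active = growth inhibition above 50% at the single 2 µM test dose, taken to imply half-maximal potency below 2 µM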;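 also: 0% = DMSO untreated growth and 100% = chloroquine plus artemisinin killed control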); conditions: P. falciparum Dd2 in RBCs, LDH growth readout, 72 h; at 2 µM; hits give high values
[2] = HepG2 cytotoxicity, primary screen, cytotoxicity control for P. falciparum antimalarial project, cell-based, ATP luminescence (AID 2303;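 active = inhibition above 50%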;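 also: 0% = DMSO wells and 100% = digitonin-killed cells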); conditions: HepG2 viability, 24-48 h, at 10 µM, hits give high values
[3] = target: L-lactate dehydrogenase (Plasmodium falciparum (isolate CDC / Honduras)) (UniProt Q27743); assay: PfLDH activity inhibition – cell lysate, 3D7 strain, counter-screen for P. falciparum growth inhibition project (AID 2304; call rule not given here;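 also: 0% = vehicle and 100% = reference inhibitor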); conditions: P. falciparum 3D7 crude extract, LDH APAD/NBT absorbance; at 2 µM; hits give high values
Sequence of L-lactate dehydrogenase (Plasmodium falciparum (isolate CDC / Honduras)) (Q27743 whole entry, looked up): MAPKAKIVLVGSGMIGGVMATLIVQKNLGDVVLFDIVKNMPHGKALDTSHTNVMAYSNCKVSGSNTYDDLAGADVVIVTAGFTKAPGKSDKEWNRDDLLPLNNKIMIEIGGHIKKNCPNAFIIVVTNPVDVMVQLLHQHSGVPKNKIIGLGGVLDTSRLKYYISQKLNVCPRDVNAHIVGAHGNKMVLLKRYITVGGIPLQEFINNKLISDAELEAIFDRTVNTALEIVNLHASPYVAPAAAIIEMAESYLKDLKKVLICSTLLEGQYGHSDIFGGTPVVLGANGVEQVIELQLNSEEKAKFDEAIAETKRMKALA

[4] = inhibition of 3D7 malaria parasite growth – strain 3D7 (AID 2306; call rule not given here;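 also: 0% = DMSO wells and 100% = chloroquine plus artemisinin control wells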); conditions: P. falciparum 3D7 erythrocytic growth, LDH absorbance, 72 h; at 2 µM; hits give high values
[5] = target: Protein kinase 7 (PK7), Plasmodium falciparum 3D7 (PF3D7_0213400) (UniProt Q7YTF7); assay: inhibition of Plasmodium PK7 catalytic activity – biochemical, TCAMS antimalarial set, Kinase-Glo luminescence (AID 1159587; call rule not given here); conditions: recombinant PfPK7, Kinase-Glo ATP depletion luminescence
Sequence of Protein kinase 7 (PK7), Plasmodium falciparum 3D7 (PF3D7_0213400) (Q7YTF7 1-343): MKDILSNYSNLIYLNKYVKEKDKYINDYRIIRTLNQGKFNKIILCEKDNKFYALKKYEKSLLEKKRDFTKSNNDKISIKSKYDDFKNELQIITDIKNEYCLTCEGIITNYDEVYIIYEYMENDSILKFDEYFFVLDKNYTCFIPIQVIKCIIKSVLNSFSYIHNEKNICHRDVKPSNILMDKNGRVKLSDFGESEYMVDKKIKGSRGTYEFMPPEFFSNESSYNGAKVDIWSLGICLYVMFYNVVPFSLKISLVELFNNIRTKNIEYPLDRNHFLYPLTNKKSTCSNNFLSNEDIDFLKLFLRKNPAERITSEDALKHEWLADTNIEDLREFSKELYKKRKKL

F380Y = assay: modulators of BK channel variants, profiling panel, selectivity assay, cell-based, U2OS BacMam, thallium flux, beta subunits (AID 1259406); conditions: at 30 µM;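 also: initial slope of Thallos dye fluorescence rise after thallium is added; log ratio against the mean of 0.3% DMSO vehicle wells on the same plate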
F380Y/beta1 = assay: as above; conditions: at 30 µM
F380Y/beta2Delta = assay: as above; conditions: at 30 µM
F380Y/beta4 = assay: as above; conditions: at 30 µM
[6] = target: Calcium-activated potassium channel subunit alpha-1 (Homo sapiens) + Leucine-rich repeat-containing protein 26 (Homo sapiens) (UniProt Q12791+Q2I0M4); assay: as above; conditions: F380Y/Slo1WT/gamma1, at 30 µM
Sequence of Calcium-activated potassium channel subunit alpha-1 (Homo sapiens) + Leucine-rich repeat-containing protein 26 (Homo sapiens) (Q2I0M4 whole entry, looked up, one chain of several): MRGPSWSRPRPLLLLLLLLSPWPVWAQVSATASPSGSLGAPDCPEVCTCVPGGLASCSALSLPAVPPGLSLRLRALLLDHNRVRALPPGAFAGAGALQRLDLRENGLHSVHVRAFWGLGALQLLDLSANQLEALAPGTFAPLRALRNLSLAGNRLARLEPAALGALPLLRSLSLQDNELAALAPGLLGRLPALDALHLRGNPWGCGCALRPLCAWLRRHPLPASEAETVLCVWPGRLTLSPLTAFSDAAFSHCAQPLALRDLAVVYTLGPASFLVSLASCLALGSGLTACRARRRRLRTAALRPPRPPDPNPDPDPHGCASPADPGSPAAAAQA

R275C = assay: as above; conditions: at 30 µM
R275C/beta1 = assay: as above; conditions: at 30 µM
R275C/beta2Delta = assay: as above; conditions: at 30 µM
R275C/beta4 = assay: as above; conditions: at 30 µM
R275C/Slo1WT/beta2 = assay: as above; conditions: at 30 µM

Row | Compound | growth inhibition [1] | inhibition [2] | inhibition [3] [%] | growth inhibition [4] | outcome [5] | log fold change Tl+ flux (F380Y) | log fold change Tl+ flux (F380Y/beta1) | log fold change Tl+ flux (F380Y/beta2Delta) | log fold change Tl+ flux (F380Y/beta4) | log fold change Tl+ flux [6] | log fold change Tl+ flux (R275C) | log fold change Tl+ flux (R275C/beta1) | log fold change Tl+ flux (R275C/beta2Delta) | log fold change Tl+ flux (R275C/beta4) | log fold change Tl+ flux (R275C/Slo1WT/beta2)
1 | Cc1cc(Nc2ncc(C#N)c(Nc3ccccc3C(N)=O)n2)ccc1N1CCN(C)CC1 | 94% (active) | 99% (active) | 0 | 94% (active) | inactive |  |  |  |  |  |  |  |  |  | 
2 | NNC(=O)Cc1csc2nc(-c3ccccc3)nn12 |  |  |  |  |  | 0.0124 | 0.00927 | 0.017 | 0.00133 | -0.0179 | 0.0143 | 0.0323 | 0.0113 | 0.0106 | 0.0322
3 | N#Cc1c(F)cccc1NC1CCN(Cc2ccccc2)CC1 |  |  |  |  |  | -0.0529 | -0.0783 | -0.0626 | -0.103 (active) | -0.0887 | -0.0649 | -0.0261 | -0.0118 | -0.0356 | -0.0644
4 | O=C(Nc1cccc(-c2nn3ccccc3c2-c2ccnc(Nc3ccc(NCCCN4CCOCC4)c(F)c3)n2)c1)c1c(F)cccc1F | 97% (active) | 86% (active) | 0 | 100% (active) | inactive |  |  |  |  |  |  |  |  |  | 
5 | CC(=O)N(C(C)=O)c1ccc2c3c(cccc13)CC2 |  |  |  |  |  | 0.051 | -0.00187 | -0.0119 | -0.0487 | -0.0226 | 0.0133 | 0.0421 | -0.00855 | 0.0484 | 0.0138
6 | CC(C)(C)NC(=S)NNc1c(Cl)cncc1Cl |  |  |  |  |  | -0.00302 | -0.0136 | -0.0137 | -0.0352 | -0.035 | 0.0328 | 0.0635 | 0.00425 | -0.00379 | 0.0133
7 | CS(=O)(=O)Cc1ccc(Nc2nccc(-c3c(-c4cccc(NC(=O)C5CCCCC5)c4)nn4ncccc34)n2)cc1 | 99% (active) | 31% | 0 | 98% (active) | inactive |  |  |  |  |  |  |  |  |  | 
8 | Cc1cc2nccc(-c3cccnc3)n2n1 |  |  |  |  |  | -0.0198 | -0.0232 | 0.0219 | -0.0149 | -0.0534 | 0.00294 | -0.00487 | -0.00124 | 0.00702 | -0.00651
9 | CN1CCN(c2ccc(Nc3ncc(C#N)c(Nc4ccccc4C(N)=O)n3)cc2)CC1 | 93% (active) | 43% | -1 | 92% (active) | inactive |  |  |  |  |  |  |  |  |  | 
10 | O=C(O)C(Cc1ccccc1[N+](=O)[O-])=NNc1ccccc1 |  |  |  |  |  | 0.0136 | 0.0239 | 0.0162 | 0.0888 | 0.0895 | 0.0387 | 0.0681 | 0.0201 | 0.0231 | 0.00699
11 | CC(c1cccc(Nc2nccc(-c3c(-c4cccc(NC(=O)c5c(F)cccc5F)c4)nn4ncccc34)n2)c1)S(C)(=O)=O (stereo not given) | 98% (active) | 79% (active) | 4 | 98% (active) | inactive |  |  |  |  |  |  |  |  |  | 
12 | CN(C1CCCCC1)S(=O)(=O)c1cccs1 |  |  |  |  |  | -0.0928 | -0.00759 | -0.0383 | 0.000313 | -0.00414 | -0.0438 | -0.00595 | -0.0535 | -0.025 | 0.0321
13 | O=S(=O)(NCc1ccc2c(c1)CCO2)c1cccs1 |  |  |  |  |  | -0.0321 | -0.0222 | -0.0113 | -0.00792 | -0.0976 | -0.0104 | -0.072 | -0.0692 | -0.0665 | -0.0508
14 | Cc1onc(-c2c(Cl)cccc2Cl)c1C(=O)NOC(=O)c1cccs1 |  |  |  |  |  | 0.00334 | 0.0153 | 0.0189 | 0.0829 | -0.0657 | -0.0156 | 0.0266 | 0.0291 | 0.0618 | -0.0647
15 | COC(=O)c1cnn(C(=O)Nc2c(C)cccc2C)c1C(OC)OC |  |  |  |  |  | -0.0549 | -0.00196 | -0.0264 | -0.029 | 0.033 | 0.02 | -0.0504 | -0.0443 | 0.00703 | 0.00968
16 | Cn1cnc([N+](=O)[O-])c1Sc1cccs1 |  |  |  |  |  | 0.0486 | 0.0187 | 0.0459 | 0.0453 | 0.029 | 0.00916 | 0.0118 | 0.0288 | 0.0285 | 0.0293
17 | COc1ccc(C(=O)NNC(=O)c2c(OC)cc(C(F)(F)F)cc2C(F)(F)F)cc1 |  |  |  |  |  | 0.044 | 0.017 | -0.00926 | 0.0361 | 0.00672 | 0.0148 | 0.0608 | 0.00715 | 0.021 | 0.015
18 | Cc1[nH]n(-c2c(Cl)cc(C(F)(F)F)cc2Cl)c(=O)c1N=Nc1ccccc1 |  |  |  |  |  | 0.0138 | 0.00301 | 0.00886 | 0.0101 | -0.0146 | -0.0246 | 0.00755 | 0.0171 | -0.0209 | -0.029
19 | CCCCC#Cc1ccc(C(=O)NNC(=O)Nc2ccccc2)o1 |  |  |  |  |  | 0.0775 | -0.0382 | 0.0115 | 0.00448 | -0.0213 | 0.0317 | 0.0182 | -0.00673 | -0.0333 | 0.023
20 | O=C(NNC(=O)c1ccc2nonc2c1)c1cccc(C(F)(F)F)c1 |  |  |  |  |  | 0.0115 | 0.037 | 0.0509 | 0.00874 | -0.0024 | 0.0381 | 0.0483 | 0.036 | 0.0129 | -0.0326
21 | COC(=O)C(C#N)=C1NC(C)=NC(SC)=C1C#N |  |  |  |  |  | -0.0152 | 0.03 | -0.00376 | 0.021 | 0.0176 | -0.014 | -0.0163 | -0.0169 | -0.0352 | 0.0253
22 | CC(=O)Nc1cccc(Nc2nccc(-c3c(-c4cccc(NC(=O)c5c(F)cccc5F)c4)nn4ncccc34)n2)c1 | 51% (active) | 83% (active) | 5 | 96% (active) | inactive |  |  |  |  |  |  |  |  |  | 
23 | CCN(CC)CCCOc1ccc(Nc2nccc(-c3c(-c4cccc(NC(=O)c5c(F)cccc5F)c4)nn4ccccc34)n2)cc1F | 99% (active) | 86% (active) | -5 | 100% (active) | inactive |  |  |  |  |  |  |  |  |  | 
24 | NC(Cc1ccc(OCc2ncc(C(F)(F)F)cc2Cl)cc1)=NOC(=O)c1ccccc1 |  |  |  |  |  | 0.0193 | -0.00621 | 0.00968 | -0.0023 | -0.00749 | 0.0533 | 0.0113 | 0.000291 | 0.00465 | 0.0382
25 | Clc1ccc(-c2nc(-c3cnccn3)no2)cc1 |  |  |  |  |  | -0.0251 | 0.0188 | -0.00983 | 0.0205 | -0.00021 | 0.00752 | -0.0226 | 0.0101 | 0.00987 | 0.0471
26 | O=C(NC(=O)c1ccccc1Oc1ccc(Cl)cc1Cl)Nc1cc(Cl)cc(Cl)c1 |  |  |  |  |  | 0.0204 | 0.0216 | -0.00408 | -0.00832 | 0.0199 | 0.0363 | -0.0332 | 0.00447 | 0.0362 | -0.00947
27 | CC(C)(C)OC(=O)N1CCC(c2nc(-c3ccc(Cl)s3)cs2)CC1 |  |  |  |  |  | 0.0108 | 0.0589 | -0.0352 | -0.0115 | -0.0565 | -0.00778 | 0.0364 | 0.0302 | 0.0463 | 0.0374
28 | CS(=O)(=O)Cc1ccc(Nc2nccc(-c3c(-c4cccc(C(=O)Nc5c(F)cccc5F)c4)nn4ccccc34)n2)cc1 | 92% (active) | 85% (active) | -1 | 96% (active) | inactive |  |  |  |  |  |  |  |  |  | 
29 | CSC(=S)NNC(=O)c1ccc(C(F)(F)F)cc1 |  |  |  |  |  | 0.0858 | 0.233 (active) | 0.0998 | 0.29 (active) | 0.1 | 0.134 (active) | 0.158 (active) | 0.0788 | 0.305 (active) | 0.232 (active)
30 | Cc1onc(-c2c(Cl)cccc2Cl)c1C1=NCCO1 |  |  |  |  |  | -0.0274 | -0.0222 | -0.0541 | -0.0118 | -0.0114 | -0.0117 | -0.0507 | -0.0377 | 0.0277 | -0.00731

Source: PubChem BioAssay
